Entries with a potency or affinity are not part of this list.
molecular target: T1, Ubiquitin-activating enzyme e1, putative (Leishmania donovani (strain BPK282A1)) (UniProt E9BSI1); test: Leishmania donovani Ubiquitin Activating Enzyme (LdE1); type: functional; design: scale not given: direction of the effect not stated beside the values; conditions: 30 µM
T1 sequence (whole entry): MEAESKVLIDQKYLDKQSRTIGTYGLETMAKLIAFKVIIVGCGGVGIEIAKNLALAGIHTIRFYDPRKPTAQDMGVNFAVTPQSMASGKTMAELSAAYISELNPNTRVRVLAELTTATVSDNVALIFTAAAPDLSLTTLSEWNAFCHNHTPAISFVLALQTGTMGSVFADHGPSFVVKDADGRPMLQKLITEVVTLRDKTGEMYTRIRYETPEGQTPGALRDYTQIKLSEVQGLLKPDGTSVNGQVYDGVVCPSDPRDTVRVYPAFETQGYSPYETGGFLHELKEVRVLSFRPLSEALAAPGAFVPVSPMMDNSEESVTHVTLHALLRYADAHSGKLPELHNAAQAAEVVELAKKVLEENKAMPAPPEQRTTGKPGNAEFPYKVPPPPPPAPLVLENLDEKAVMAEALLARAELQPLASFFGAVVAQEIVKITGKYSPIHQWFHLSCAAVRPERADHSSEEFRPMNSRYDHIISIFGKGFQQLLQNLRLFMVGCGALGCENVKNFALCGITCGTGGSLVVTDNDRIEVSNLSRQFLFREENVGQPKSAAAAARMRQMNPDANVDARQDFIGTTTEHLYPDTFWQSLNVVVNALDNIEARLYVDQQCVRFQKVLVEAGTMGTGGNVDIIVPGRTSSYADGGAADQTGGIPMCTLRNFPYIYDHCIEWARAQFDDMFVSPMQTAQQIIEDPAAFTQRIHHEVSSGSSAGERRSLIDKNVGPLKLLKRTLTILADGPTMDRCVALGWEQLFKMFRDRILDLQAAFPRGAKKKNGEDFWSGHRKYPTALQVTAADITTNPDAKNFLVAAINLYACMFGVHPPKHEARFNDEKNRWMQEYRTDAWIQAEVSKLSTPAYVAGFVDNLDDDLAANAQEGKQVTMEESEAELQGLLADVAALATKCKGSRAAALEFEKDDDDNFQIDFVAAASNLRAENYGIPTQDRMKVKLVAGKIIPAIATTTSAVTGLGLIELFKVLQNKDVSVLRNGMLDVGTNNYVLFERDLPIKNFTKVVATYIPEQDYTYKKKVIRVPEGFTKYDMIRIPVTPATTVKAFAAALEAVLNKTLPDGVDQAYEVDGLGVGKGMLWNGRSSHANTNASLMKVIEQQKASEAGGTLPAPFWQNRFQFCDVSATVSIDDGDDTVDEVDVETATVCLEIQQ

Compared with `CC(Nc1cccc(CN2CCOC2=O)c1)C(=O)N1CCNC1=O` (stereo not given), `COc1cccc(-n2nnc(C(=O)N3CCCC3)c2C)c1` is higher in Percent Effect: 7.69% for the first, 10.3% for the second.

Compared with `COC[C@@H]1CC[C@H]2[C@H](CCN2S(=O)(=O)c2cccc(C)c2)O1`, `Cc1nccn1-c1cccc(C2CCCN2S(=O)(=O)N(C)C)n1` (stereo not given) is higher in Percent Effect: 6.49% for the first, 14.7% for the second.

First: O=C(c1ccc(F)cc1F)N1CC[C@H](O)[C@@H](N2CCOCC2)CC1
Second: Cc1nc(C2CCN(C(=O)CO)CC2)cc(N2CCOCC2)n1
The Percent Effect of the first is lower: 6.67% for the first, 8.11% for the second.

First: Cc1nc(C(=O)N2CCc3c(nc(-c4ccncc4)[nH]c3=O)C2)cs1
Second: O=C(c1cc2cc(F)ccc2[nH]1)N1CCC(Nc2cccnn2)CC1
The Percent Effect of the first is lower: 0% for the first, 7.79% for the second.

Going from `CN1CCC/C1=N\S(=O)(=O)c1ccc(NC(=O)c2cccs2)cc1` to `CCc1ccc(NC(=O)C2OC(c3cccs3)=NN2C(C)=O)cc1` (stereo not given), the Percent Effect falls from 15.6% to 12%.

First: c1csc(-c2nc(CNC3CCc4ncnn4C3)cs2)c1 (stereo not given)
Second: Cn1cc(CNCC2Cn3nnc(-c4ccccc4)c3CO2)cn1 (stereo not given)
The Percent Effect of the first is higher: 10.3% for the first, 6.49% for the second.

First: Cc1ccc(C(=O)N2Cc3c(CN4CCCCC4)nn(C)c3C2)cc1C
Second: CCOC(=O)N1CCN(C(=O)c2ccc3ccn(C)c3c2)CC1
The Percent Effect of the first is lower: -1.3% for the first, 0% for the second.

Going from `O=C1CC2(CCN(CC3CC3)C2)CN1c1ccc2c(c1)OCO2` (stereo not given) to `CC(=O)N1CCC2(CC1)C(=O)N(CC1CC1)c1ccccc12`, the Percent Effect falls from 16.9% to 9.09%.

First: COCc1nc(C(=O)NS(=O)(=O)c2ccc(C)cc2C)cs1
Second: COc1ccccc1OCC(=O)NS(=O)(=O)c1ccc(C)s1
The Percent Effect of the first is lower: 0% for the first, 5.2% for the second.

First: Cc1nn(C)cc1CCC(=O)N1CCCC(n2cncn2)C1 (stereo not given)
Second: Cn1cc(C(=O)N2CCCC(n3cccn3)C2)c2ccccc21 (stereo not given)
The Percent Effect of the first is lower: 2.67% for the first, 8% for the second.

`COCC(=O)N1CCC2(CCN(Cc3ccccn3)CC2)CC1` and `CC(C)CN1CCN(C)C2(CCN(Cc3ccsc3)CC2)C1=O` are the same in Percent Effect: 6.49% for the first, 6.49% for the second.

First: Cc1ncsc1C(=O)N(Cc1cccnc1)C1CC1
Second: CC1CCN(C(=O)c2cccc3ncccc23)CC1
The Percent Effect of the first is higher: 2.56% for the first, -5.33% for the second.

Compared with `Cn1cnc2c1CCN(CCS(=O)(=O)c1ccccc1)C2`, `CS(=O)(=O)c1ccccc1C(=O)NCCCN1CCc2ccccc2C1` is higher in Percent Effect: 2.67% for the first, 18.7% for the second.

Compared with `CN(C(=O)Cc1c[nH]c2ccccc12)C1CCN(c2ccccn2)CC1`, `Cn1cc(CN2CCCN(C(=O)c3cn4ccccc4n3)CC2)cn1` is higher in Percent Effect: 2.67% for the first, 25.6% for the second.

Compared with `CC1COCCN1C(=O)c1cccc(OCc2cscn2)c1` (stereo not given), `CC(C)(C)c1n[nH]c(C2CN(C(=O)CCc3cscn3)CCO2)n1` (stereo not given) is lower in Percent Effect: 10.3% for the first, 7.69% for the second.

`Cn1cccc1C(=O)N1CCCC2(CCCN2Cc2cccnc2)C1` (stereo not given) and `CS(=O)(=O)NCc1ncn2c1CN(C(=O)CC1CCCC1)CCC2` are the same in Percent Effect: -1.3% for the first, -1.3% for the second.

Going from `CN(Cc1noc(C2CC2)n1)C1CCN(Cc2nnc(C3CC3)o2)C1` (stereo not given) to `c1ncn(CC2CN(Cc3noc(C4CC4)n3)CCO2)n1` (stereo not given), the Percent Effect falls from 15.6% to 2.67%.

Compared with `CC(C)c1nn(C)c(N2CCOCC2)c1CNCC(=O)N(C)C`, `Cc1c[nH]nc1C1CCCCN1C(=O)Cn1cc(Cl)cn1` (stereo not given) is higher in Percent Effect: 12.8% for the first, 14.7% for the second.

Compared with `Cc1ccc(-c2cc(CN3CCCC(Cn4cncn4)C3)on2)cc1` (stereo not given), `Cc1cnn(CC2CCCCN2CCCS(N)(=O)=O)c1` (stereo not given) is higher in Percent Effect: 7.79% for the first, 21.3% for the second.

Compared with `COc1ccc(C2CC(=O)Nc3c2nc2n3CCCC2)cc1OC` (stereo not given), `CC(=O)N1CCCN(CC(C)(O)c2cccc(C(F)(F)F)c2)CC1` (stereo not given) is higher in Percent Effect: 8.11% for the first, 10.4% for the second.

— ChEMBL document CHEMBL3988442, “University of Dundee, Small-Polar-MMV Screening Library” (2021)
